# APOBEC3G inh = APOBEC3G DNA deaminase inhibitors, primary screen, biochemical, fluorescence, single-stranded DNA substrate, uHTS | recombinant A3G, ssDNA deamination FAM/TAMRA fluorescence | inhibition, % at 20 µM | DNA dC->dU-editing enzyme APOBEC-3G (Homo sapiens), Q9HC16 | 330,000 tested, 0.28% active | AID 493012, 2011;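 active = inhibition of at least 40% at 20 µM, with no more than 30% in the related APOBEC3A deaminase screen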
# Target sequence (Q9HC16 whole entry, looked up): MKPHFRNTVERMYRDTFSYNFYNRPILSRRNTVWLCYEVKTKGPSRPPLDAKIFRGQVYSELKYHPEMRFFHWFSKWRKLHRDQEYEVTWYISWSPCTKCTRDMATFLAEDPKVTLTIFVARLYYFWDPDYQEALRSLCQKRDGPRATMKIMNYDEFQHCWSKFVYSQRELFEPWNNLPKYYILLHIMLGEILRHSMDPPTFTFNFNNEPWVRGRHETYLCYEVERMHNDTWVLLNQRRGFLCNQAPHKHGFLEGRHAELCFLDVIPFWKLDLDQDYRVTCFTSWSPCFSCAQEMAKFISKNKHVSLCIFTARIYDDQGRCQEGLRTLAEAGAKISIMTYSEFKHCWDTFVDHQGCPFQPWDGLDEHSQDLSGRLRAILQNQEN
# MITF TRPM1 HTS = activators of MITF-driven TRPM1 promoter reporter, primary screen, cell-based, SK-MEL-5, luciferase, single point. activation, % at 12.5 µM. 300,000 tested, 0.75% active. SK-MEL-5 TRPM1-promoter luciferase, 24 h; % of positive control, neutral wells = 0;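 active = mean activation of at least 80% with every replicate also reaching 80%; inconclusive = mean reaches 80% but some replicate falls short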
# A3A deaminase = APOBEC3A ssDNA deaminase inhibitors, primary screen, selectivity assay for APOBEC3G inhibitor project, biochemical, FAM/TAMRA oligo cleavage fluorescence. DNA dC->dU-editing enzyme APOBEC-3A (Homo sapiens), P31941. recombinant A3A, FAM/TAMRA ssDNA deamination fluorescence. inhibition, % at 20 µM. 330,000 tested, 0.41% active. AID 493011, 2011;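 active = at least 40% inhibition at 20 µM here, with at most 30% in a related deaminase screen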
# Wnt act = Wnt/beta-catenin pathway activators, primary screen, cell-based, plate reader, single point; Wnt/beta-catenin reporter cell assay, activator; activation, % at 9.35 µM; 300,000 tested, 1.2% active; AID 743398, 2014; in the data active = activation above about 30%, passing the limit was not always enough; inconclusive = no clear call, values can overlap the other calls
# esBAF inh = Bmi1 luciferase reporter increase in mESCs, primary screen, esBAF inhibitor project, mouse ES cells, Bmi1 luciferase knock-in, single point. 24 h; 100% = twice the neutral-well signal. reporter increase, % at 12.5 µM. 350,000 tested, 2% active; in the data active = activation above about 40%; inconclusive = no clear call, values can overlap the other calls;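 also: a rise in the Bmi1 reporter signal indicates esBAF inhibition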
# PHOSPHO1 block = PubChem AID 1565. Phosphoethanolamine/phosphocholine phosphatase (Homo sapiens), Q8TCT1. inhibition, % at 13.3 µM. 290,000 tested, 1.1% active. recombinant PHOSPHO1, absorbance phosphatase assay; in the data active = inhibition above about 60%
# Target sequence (Q8TCT1 whole entry, looked up): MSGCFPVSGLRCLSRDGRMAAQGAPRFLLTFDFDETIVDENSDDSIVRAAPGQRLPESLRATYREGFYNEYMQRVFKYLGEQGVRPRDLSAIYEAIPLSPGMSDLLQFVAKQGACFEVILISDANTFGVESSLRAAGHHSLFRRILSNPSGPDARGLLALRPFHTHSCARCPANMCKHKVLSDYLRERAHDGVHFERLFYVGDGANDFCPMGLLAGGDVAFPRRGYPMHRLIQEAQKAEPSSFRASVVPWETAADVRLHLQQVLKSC
# Hits are given with their value; . = inactive; ? = inconclusive; / = not tested or not shown. The list is not random: actives were taken first. Their share in the collection is about 3.6%.
SMILES,APOBEC3G inh,MITF TRPM1 HTS,A3A deaminase,Wnt act,esBAF inh,PHOSPHO1 block
CSc1nnc(NC(=O)c2ccco2)s1,.,.,.,.,.,.
O=C(C=Cc1ccco1)c1ccc2ccccc2c1,/,.,/,61,/,/
CC(C)NC(=O)N1C[C@H]2[C@@H](c3ccccc31)[C@H](CO)N2C(=O)C1CCCC1,/,/,/,/,.,/
Cc1ccc(-c2nc3s/c(=C\c4ccco4)c(=O)n3n2)cc1,.,.,.,.,.,95
Cc1ccc2nc(N/N=C/c3ccccc3F)nc(-c3ccccc3)c2c1,.,.,.,.,/,.
CC(C)CNC(=S)NNC(=O)c1ccc2c(c1)OCO2,.,.,.,/,.,62
O=C(CN1C(=O)S/C(=C\C=C\c2ccccc2)C1=O)Nc1ccccc1C(=O)O,.,.,.,.,/,.
O=C(NCCNc1ccccc1[N+](=O)[O-])c1cc(F)c(F)cc1Cl,.,/,.,.,.,.
O=C(Nc1nc2ccccc2s1)c1cc2c(s1)-c1ccccc1OC2,.,.,.,.,?,.
O=C(/C=C/Nc1ccc([N+](=O)[O-])cc1Br)c1cccc2ccccc12,.,115,.,48,/,.
CCCCNC(=S)NNC(=O)c1csc2ccccc12,.,.,.,.,/,62
C[C@H]1CN([C@@H](C)CO)C(=O)Cc2cc(NC(=O)C3CCCCC3)ccc2O[C@@H]1CN(C)C(=O)Nc1ccc2c(c1)OCO2,/,/,/,/,41.9,/
O=C(Nc1nccs1)c1ccc(-c2ccc(Cl)cc2)o1,.,109,.,52,/,.
O=C(CCSCc1ccccc1F)NCCc1ccccc1,.,.,.,38,.,.
CC(C)(C)n1ncc2c(=O)n(CC(=O)c3ccc(Cl)cc3)cnc21,.,.,.,/,74,.
CCCNC(=O)c1cc(Cl)c(NC(=O)C2=CSCCO2)cc1OC,.,.,.,.,92,.
CC(=O)Nc1ccc(OC/C=C(\C)Cl)cc1,.,.,.,/,55,.
Cc1ccc(OCc2cc(C(=O)N(C)Cc3cnn(C)c3)no2)cc1C,/,/,/,.,46,/
C[C@@H]1CN([C@@H](C)CO)C(=O)c2cc(C#Cc3ccccc3F)cnc2O[C@@H]1CN(C)S(C)(=O)=O,/,/,/,/,.,/
c1ccc2nc(-c3ccc4c(c3)OCO4)ccc2c1,.,/,.,50.2,.,.
O=C(NCCc1ccccc1)c1ccc(Cl)c(S(=O)(=O)N2CCCC2)c1,.,.,.,/,58.6,.
C[C@@H]1CCCCO[C@H](CN(C)Cc2ccc(C(=O)O)cc2)[C@H](C)CN([C@@H](C)CO)C(=O)c2cc(NC(=O)c3ccncc3)ccc2O1,/,/,/,/,.,/
COc1cccc(NC(=O)N[C@H]2C=C[C@@H](CC(=O)N3CCN(C)CC3)O[C@H]2CO)c1,/,/,/,/,.,/
O=C(Cc1ccccc1)Nc1ccc(N2CCCC2)cc1,.,.,.,.,.,.
COc1cccc(-n2cc3c(=O)n(C)c(=O)n(C)c3c2)c1,.,.,.,/,47.5,.
SMILES,APOBEC3G inh,MITF TRPM1 HTS,A3A deaminase,Wnt act,esBAF inh,PHOSPHO1 block
CCc1ccc2nc(N)sc2c1,.,.,.,.,/,.
C/C=C/c1ccc([C@@H]2[C@H](C#N)N(C(=O)NC3CCCCC3)[C@H]2CO)cc1,/,/,/,/,.,/
Cc1ccc(C2C(C(=O)c3cccs3)=C(O)C(=O)N2c2cccc(C)n2)cc1 (stereo unspecified),.,/,.,34,/,.
CCOC(=O)c1sc(-c2ccccc2)cc1N,.,/,.,54,67,.
C[C@H]1CN([C@@H](C)CO)C(=O)c2cc(NC(=O)c3ccncc3)ccc2O[C@H]1CN(C)S(=O)(=O)c1ccc(F)cc1,/,/,/,/,.,/
Cc1ccc(-n2c(COc3ccccc3)nnc2SCC(=O)O)cc1,/,/,/,62.1,.,/
CCCN1[C@H](C(=O)NCC(F)(F)F)[C@@H](CO)[C@@H]2Cn3c(ccc(-c4ccccc4)c3=O)[C@@H]21,/,/,/,/,.,/
C=CCn1c(CSc2nc3ccccc3s2)nnc1SCC(=O)OCC,.,/,.,/,/,.
CC(C)NC(=O)NCC[C@H]1CC[C@H](NC(=O)CN(C)C)[C@H](CO)O1,/,/,/,/,.,/
S=c1nc[nH]c2c1[nH]c1ccc(Cl)cc12,.,.,.,.,/,.
CC(=O)NC(c1ccccc1)c1nc(/C=C/c2ccccc2)cs1 (stereo unspecified),/,/,/,.,.,/
CC(/C=N/NC(=O)c1cccs1)=C\c1ccccc1,.,99,.,.,.,.
C[C@@H]1CN([C@@H](C)CO)S(=O)(=O)c2ccc(C#Cc3ccccn3)cc2O[C@@H]1CN(C)Cc1ccc(F)cc1,/,/,/,/,.,/
C/C=C/c1ccc2c(c1)O[C@@H](CN(C)CC1CCCC1)[C@H](C)CN([C@H](C)CO)S2(=O)=O,/,/,/,/,.,/
O=C(COC(=O)c1ccccc1Br)NC1CCCCCCC1,.,.,.,.,/,/
CCCCn1c(SCC(=O)c2cc(OC)ccc2OC)nc2cc(S(N)(=O)=O)ccc21,.,.,.,/,/,65.4
Cc1cc(C(=O)Nc2cccc3c2O[C@@H](CN(C)C(=O)Nc2cccc4ccccc24)[C@H](C)CN([C@H](C)CO)C3=O)n(C)n1,/,/,/,/,.,/
COc1ccc(OCC(O)Cn2c(N)nc3c2c(=O)[nH]c(=O)n3C)cc1 (stereo unspecified),.,.,.,.,.,61
COc1ccccc1CN1CC(C(=O)N(C)CCc2nc3ccc(F)cc3[nH]2)CCC1=O (stereo unspecified),.,.,.,.,.,64
O=C(Nc1ccccc1)c1cc(C2CCCN(C(=O)c3cccs3)C2)on1 (stereo unspecified),/,/,/,34,56,/
Cc1ccc(Cc2cnc(NC(=O)c3cccs3)s2)cc1,.,.,.,/,72,.
O=C1CC(O)(C(F)F)Oc2ccc3ccccc3c21 (stereo unspecified),.,.,.,/,/,67.4
O=C(/C=C/c1ccc(O)c(O)c1)c1ccccc1O,.,.,.,47,/,.
Cc1ccc(C2=N/C(=C\N(C)C)C(=O)O2)cc1,.,94,.,/,.,.
COCc1nnc(NC(=O)c2ccco2)s1,.,/,.,/,45.0,.
Cc1ccc2cc(CCNC(=O)c3cccs3)c(=O)[nH]c2c1,.,.,.,.,54.2,.
CNC[C@H]1Oc2ccc(NC(=O)CCC(F)(F)F)cc2CC(=O)N([C@H](C)CO)C[C@@H]1C,/,/,/,/,.,/

# Source: PubChem
